These results are taken from the antibiotic and cytotoxicity screens of Wong et al. (2023).

Molecules are shown by their SMILES. Screen size: about 39,000 compounds; about 1,500 (3.8%) were called active. For the sample, actives were picked, then their nearest neighbours and some compounds at random.

The subject of this test is HSkMC (human skeletal muscle cells). Put plainly: cytotoxicity call (relative viability < 0.9). As to conditions: 10 µM.
As for `C[C@H]1CN([C@@H](C)CO)C(=O)c2cccc(NC(=O)Nc3ccc(C(F)(F)F)cc3)c2O[C@@H]1CN(C)C(=O)Nc1ccccc1`, the cytotoxicity call is “inactive”. Consider `C[C@H]1CN([C@@H](C)CO)C(=O)c2cccc(NC(=O)Nc3cccc4ccccc34)c2O[C@H]1CN(C)Cc1ccc(Cl)c(Cl)c1`, for which the cytotoxicity call was “inactive”. As for `Cc1ccc(S(=O)(=O)Nc2ccc3c(c2)C(=O)N([C@H](C)CO)C[C@@H](C)[C@H](CN(C)Cc2ccc(Cl)c(Cl)c2)OCCCC[C@H](C)O3)cc1`, the cytotoxicity call was “inactive”. The result for `C[C@@H]1CN([C@H](C)CO)C(=O)c2cc(NS(=O)(=O)c3ccc(F)cc3)ccc2O[C@@H]1CN(C)Cc1ccc(Cl)c(Cl)c1` reads “inactive”; that for `C[C@@H]1CN([C@H](C)CO)C(=O)c2cc(NC(=O)Nc3ccc(F)cc3)ccc2O[C@H]1CN(C)Cc1ccc(Cl)c(Cl)c1`, “inactive”. As to `C[C@@H]1CN([C@@H](C)CO)C(=O)Cc2cc(NC(=O)Cn3cnnn3)ccc2O[C@@H]1CN(C)CC1CCCCC1`, the cytotoxicity call was “inactive”.

Consider `Cc1noc(C)c1NC(=O)N(C)C[C@@H]1OCCCC[C@H](C)Oc2ccc(NS(=O)(=O)c3ccc(Cl)cc3)cc2C(=O)N([C@H](C)CO)C[C@@H]1C`, for which the cytotoxicity call was “inactive”. The result for `C[C@@H]1CCCCO[C@H](CN(C)Cc2ccc(C(F)(F)F)cc2)[C@H](C)CN([C@H](C)CO)C(=O)c2cc(NC(=O)Nc3ccc4c(c3)OCO4)ccc2O1` reads “inactive”; that for `C[C@H]1CN([C@@H](C)CO)C(=O)c2c(c3ccccc3n2C)-c2ccccc2CO[C@@H]1CN(C)Cc1ccccc1C(F)(F)F`, “active”. For `C[C@@H]1CN([C@H](C)CO)C(=O)c2cc(NC(=O)C3CC3)ccc2O[C@H]1CN(C)S(=O)(=O)c1cccs1`, the cytotoxicity call was “inactive”.

For the molecule `C[C@H]1CCCCO[C@@H](CN(C)S(=O)(=O)c2cccs2)[C@@H](C)CN([C@@H](C)CO)C(=O)c2cc(NC(=O)NC3CCCCC3)ccc2O1`, the cytotoxicity call is “inactive”. In the case of `COc1ccc(S(=O)(=O)Nc2ccc3c(c2)C(=O)N([C@@H](C)CO)C[C@H](C)[C@@H](CN(C)C(=O)Nc2c(C)noc2C)OCCCC[C@@H](C)O3)cc1`, the cytotoxicity call is “inactive”. As for `C[C@H](CO)N1C[C@H](C)[C@H](CN(C)C(=O)Nc2ccc(F)cc2)Oc2ccc(NC(=O)Nc3ccc(C(F)(F)F)cc3)cc2C1=O`, the cytotoxicity call was “inactive”.

With `CC(C)(C)c1cc(CCC(=O)OCC(COC(=O)CCc2cc(C(C)(C)C)c(O)c(C(C)(C)C)c2)(COC(=O)CCc2cc(C(C)(C)C)c(O)c(C(C)(C)C)c2)COC(=O)CCc2cc(C(C)(C)C)c(O)c(C(C)(C)C)c2)cc(C(C)(C)C)c1O`, the cytotoxicity call was “inactive”. Consider `C[C@@H]1CN([C@@H](C)CO)C(=O)Cc2cc(NC(=O)Nc3ccc(F)cc3)ccc2O[C@@H]1CN(C)S(C)(=O)=O`, for which the cytotoxicity call is “inactive”. The result for `C[C@H]1CN([C@@H](C)CO)C(=O)c2cc(NC(=O)Nc3ccc(F)cc3)ccc2O[C@@H]1CN(C)Cc1ccc(Oc2ccccc2)cc1` reads “inactive”; that for `COc1ccc(NC(=O)N(C)C[C@@H]2Oc3c(NC(=O)Nc4ccc(C(F)(F)F)cc4)cccc3C(=O)N([C@H](C)CO)C[C@@H]2C)cc1`, “inactive”. The result for `Cc1noc(C)c1NC(=O)N(C)C[C@@H]1OCCCC[C@@H](C)Oc2ccc(NS(=O)(=O)c3ccc(Cl)cc3)cc2C(=O)N([C@H](C)CO)C[C@H]1C` reads “inactive”; that for `C[C@@H]1CN([C@H](C)CO)C(=O)c2cc(NC(=O)Cc3cn(C)c4ccccc34)ccc2O[C@H]1CN(C)Cc1ccc(Cl)c(Cl)c1`, “active”. `C[C@@H]1CN([C@@H](C)CO)C(=O)c2cccc(NC(=O)Nc3ccc(C(F)(F)F)cc3)c2O[C@H]1CN(C)C(=O)NC1CCCCC1`: the cytotoxicity call was “active”. In the case of `CCCNC(=O)N(C)C[C@@H]1Oc2cc(C#Cc3cccc(F)c3)ccc2S(=O)(=O)N([C@H](C)CO)C[C@@H]1C`, the cytotoxicity call is “inactive”. With `C=CCNC1=C2C[C@@H](C)C[C@H](OC)[C@H](O)[C@@H](C)/C=C(\C)[C@H](OC(N)=O)[C@@H](OC)/C=C\C=C(/C)C(=O)NC(=CC1=O)C2=O`, the cytotoxicity call was “active”. The result for `CCCCCCCCCCCCCCCCOP(=O)([O-])OCC[N+](C)(C)C` reads “inactive”; that for `C[C@@H]1CN([C@H](C)CO)C(=O)c2cccc(NS(=O)(=O)c3ccc(Cl)cc3)c2O[C@@H]1CN(C)Cc1ccc(Oc2ccccc2)cc1`, “inactive”. The result for `Cc1ccc(S(=O)(=O)Nc2ccc3c(c2)CC(=O)N([C@@H](C)CO)C[C@H](C)[C@H](CN(C)Cc2ccc(-c4ccccc4)cc2)O3)cc1` reads “active”; that for `C[C@H]1CN([C@@H](C)CO)C(=O)c2cc(NC(=O)Nc3ccc(F)cc3)ccc2O[C@H]1CN(C)Cc1ccc(-c2ccccc2)cc1`, “inactive”; that for `COc1ccc(S(=O)(=O)Nc2ccc3c(c2)C(=O)N([C@@H](C)CO)C[C@H](C)[C@H](CN(C)C(=O)Nc2cccc4ccccc24)OCCCC[C@H](C)O3)cc1`, “inactive”. In the case of `CCOC(=O)[C@H]1C/C=C/C[C@H](C(=O)OCC)C(=O)O[C@H]2[C@@H](OC)O[C@H](COC(=O)NCCCCCC(=O)NO)[C@@H](OC(=O)Nc3ccccc3)[C@@H]2OC1=O`, the cytotoxicity call is “inactive”. On to `C[C@@H]1CN([C@H](C)CO)S(=O)(=O)c2ccc(/C=C/c3ccccc3)cc2O[C@H]1CN(C)C(=O)Nc1cc(F)ccc1F`, for which the cytotoxicity call is “active”. The result for `O=C(c1cn(Cc2cncn2Cc2ccc(Br)cc2)cc1-c1cccc2ccccc12)N1CCOCC1` reads “active”.

Regarding `C[C@@H]1CN([C@@H](C)CO)C(=O)Cc2cc(NC(=O)CCCCCC(=O)Nc3ccccc3N)ccc2O[C@@H]1CN(C)Cc1ccc(Oc2ccccc2)cc1`, the cytotoxicity call is “inactive”. `C[C@@H]1CN([C@@H](C)CO)C(=O)c2cc(NC(=O)Cc3cn(C)c4ccccc34)ccc2O[C@H]1CN(C)C(=O)Nc1cccc2ccccc12`: the cytotoxicity call is “inactive”.

In the case of `COc1cccc2c1C(=O)c1c(O)c3c(c(O)c1C2=O)CC(O)(C(=O)CO)CC3OC1CC(N)C(O)C(C)O1.Cl` (stereo not drawn), the cytotoxicity call was “inactive”. Consider `C[C@@H]1CN([C@H](C)CO)C(=O)c2cc(NC(=O)Nc3ccc(C(F)(F)F)cc3)ccc2O[C@H]1CN(C)S(=O)(=O)c1ccc(F)cc1`, for which the cytotoxicity call is “active”.

Consider `C[C@H](CO)N1C[C@H](C)[C@H](CN(C)S(=O)(=O)c2ccc(Cl)cc2)OCCCC[C@H](C)Oc2ccc(NC(=O)c3ccncc3)cc2C1=O`, for which the cytotoxicity call is “inactive”. The result for `COc1ccc(S(=O)(=O)N(C)C[C@H]2OCc3cnnn3CCCC(=O)N([C@@H](C)CO)C[C@@H]2C)cc1` reads “inactive”. Take `COC(=O)[C@@H](Cc1ccccc1)N[C@H](/C=C/C1CC1)[C@@H](O)CCn1cc(-c2ccc(C(=O)NO)cc2)nn1`: the cytotoxicity call was “inactive”. The result for `C[C@@H]1CN([C@H](C)CO)C(=O)c2cccc(NC(=O)c3ccc(-c4nccs4)cc3)c2O[C@H]1CN(C)S(=O)(=O)c1ccc(Cl)cc1` reads “inactive”.
